Molecules are shown by their SMILES. Results filed as inconclusive are left out. Where a call stands in place of a potency, no number is given. Calls of active or inactive are those of the source. Calls follow the shape of the dose curve; as a rule, active = well fitted inhibition curve with a large enough effect; inconclusive = small, poorly fitted or top-dose-only effect; inactive = no such curve, though single readings can be large or run the other way.

The values that follow come from PubChem BioAssay (NCATS).
Potency is read from the fitted curve at half-maximal effect.

This assay can be described thus: Primary qHTS for inhibitors of nuclear receptor binding SET domain protein 2 (NSD2) in an RCH-ACV wild type WT cells (2C) (AID 1645877). Also: nearly all actives have a fitted effect of over 70% in size. The settings on record: RCH-ACV (leukaemia line) NSD2 WT (2C) viability, CellTiter-Glo, 72 h; series mostly up to 44.9 µM.
For `COC(=O)C1=COC(O[C@@H]2O[C@H](CO)[C@@H](O)[C@H](O)[C@H]2O)/C(=C\COC(=O)c2ccc(OC3OC(CO)C(O)C(O)C3O)c(OC)c2)C1CC(=O)OCCc1ccc(O)cc1` (some centres not stated), the outcome was “inactive [at 9.23 µM]”.

For the compound `COc1ncc(-c2ccc3c(Nc4cc(Oc5cc(F)cc(F)c5)cc(C(=O)O)c4)c(S(=O)(=O)NC4CC4)cnc3c2)c(OC)n1`, the Potency result was “inactive”.

Turning to `CC1(C)CC[C@]2(C(=O)O)CC[C@]3(C)C(=CCC4[C@@]5(C)CCC(O[C@@H]6OC[C@H](O)[C@H](O)[C@H]6O[C@@H]6O[C@H](CO)[C@@H](O)[C@H](O)[C@H]6O)[C@@](C)(CO)C5CC[C@]43C)[C@@H]2C1` (some centres not stated), the Potency result is “inactive”.

In the case of `CC1CCC2(C(=O)OC3OC(CO)C(O)C(O)C3O)CCC3(C)C(=CCC4C5(C)CC(O)C(O)C(C)(C(=O)O)C5CCC43C)C2C1(C)O` (configuration not stated), the Potency result is “inactive”.

Turning to `Nc1ccn([C@@H]2C(F)=C(CO)[C@@H](O)[C@H]2O)c(=O)n1`, the Potency is 332 nM (active).

For the compound `CC(=O)O[C@@]1(C)C[C@@H](O)[C@]2(O)C=CO[C@@H](O[C@@H]3O[C@H](CO)[C@@H](O)[C@H](O)[C@H]3O)[C@@H]21`, the Potency entry is “inactive”.

Regarding `C=C(C)[C@@H](C)[C@H]1O[C@]23C[C@]4(CO2)C(CCC2[C@@]5(C)CC[C@H](O[C@@H]6OC[C@H](O)[C@H](O[C@@H]7O[C@H](CO)[C@@H](O)[C@H](O)[C@H]7O)[C@H]6O[C@@H]6O[C@@H](CO)[C@H](O)[C@H]6O)C(C)(C)C5CC[C@]24C)C3[C@@](C)(O)[C@@H]1OC(C)=O` (some centres not stated), the outcome was “inactive [at 9.23 µM]”.
